Sampled rows, rich in hits. Any-hit rate of the full collection: about 3%.
Glioma ERSR ind: ER stress response induction in glioma. Potency, µM, hits mostly activators. 420,000 tested, 0.02% active. U87-MG GRP78 promoter luciferase reporter, 16 h; also: series mostly up to about 76 µM; nearly all actives have a fitted effect of over 35% in size
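Stably transfected U87-MG glioma cells carrying a GRP78-based luciferase sensor; 16 h compound incubation. Luminescence end-point read 10 min after Bright-Glo addition at room temperature.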
D3 antag: antagonists of human D3 dopamine receptor. P35462. D3R cells, DiscoveRx beta-arrestin luminescence, antagonist mode; stronger effect = lower value. max response, negative = inhibition, %. 360,000 tested, 2.5% active. AID 652054; in the data active = max response below about -50%; inconclusive = no clear call, values can overlap the other calls
Target sequence (P35462 whole entry, looked up): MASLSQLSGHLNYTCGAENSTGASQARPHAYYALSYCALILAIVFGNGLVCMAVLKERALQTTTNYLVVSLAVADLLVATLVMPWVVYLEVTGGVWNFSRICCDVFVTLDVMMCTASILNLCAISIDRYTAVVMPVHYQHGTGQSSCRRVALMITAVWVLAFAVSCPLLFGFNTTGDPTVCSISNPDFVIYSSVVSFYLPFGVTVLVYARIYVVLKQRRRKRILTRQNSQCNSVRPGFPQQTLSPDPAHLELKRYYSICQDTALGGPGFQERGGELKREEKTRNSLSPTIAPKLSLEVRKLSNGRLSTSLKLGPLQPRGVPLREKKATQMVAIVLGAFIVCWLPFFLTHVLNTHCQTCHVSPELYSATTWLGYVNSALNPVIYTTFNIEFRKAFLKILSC
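Cells expressing the human receptor were seeded at 1500 cells/well, incubated overnight at 37 degrees C in 5% CO2, then exposed to library compounds with dopamine controls for 90 minutes at 37 degrees C before luminescent detection.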
Nrf2 ARE act: activators of Nrf2 (ARE) signaling; AREc32 ARE-luciferase reporter (MCF7-derived line), luminescence, 24 h; Potency, µM (highest dose often 46.1 µM), usual class: activators; 410,000 tested, 0.31% active; AID 624171; also: nearly all actives have a fitted effect of over 65% in size
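Cells of the AREc32 ARE-luciferase line are plated in OPTI-MEM containing 5% FBS and left overnight at 37 deg C. Compounds are pinned in, incubation continues 24 hr, and firefly luciferase signal is then measured.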
DRD3 agonist: D3 dopamine receptor (human) agonism | max activation, % | D3R DiscoveRx beta-arrestin cells, luminescence, 90 min | 410,000 tested, 0.58% active; in the data active = max activation above about 30%
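Agonist mode: compounds and dopamine controls were applied to plated cells for 90 min at 37 degrees C after an overnight attachment at 1500 cells/well. Luminescent read-out followed 30 - 60 minutes at room temperature with DiscoveRx detection reagent.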
Of the large screens only hits and unclear results are named; the others gave an inactive call. Unless noted, calls follow the shape of the dose curve; as a rule, active = well fitted curve in the direction sought with a large enough effect; inconclusive = small, poorly fitted or top-dose-only effect, or another doubt; inactive = no such curve, though single readings can be large; an effect the other way counts as inactive or inconclusive.

CC(C)(C)NC[C@H](O)c1ccc(O)cc1Cl	none (no result: D3 antag, Nrf2 ARE act)
S=P(N1CCCCCC1)(N1CC1)N1CC1	none
COc1ccc(CN2CCN(Cc3ccccc3)CC2)c(OC)c1	D3 antag -113
COc1ccc(CN2CCCC(C(=O)c3sccc3C)C2)cc1O (stereo not drawn)	D3 antag -74
CCC/C=C/C=C/C(=O)O[C@H]1/C(=C/C(=O)OC)C[C@H]2C[C@H]([C@@H](C)O)OC(=O)C[C@H](O)C[C@@H]3C[C@H](OC(C)=O)C(C)(C)[C@](O)(C[C@@H]4C/C(=C/C(=O)OC)C[C@H](/C=C/C(C)(C)[C@]1(O)O2)O4)O3	none (no result: Glioma ERSR ind, D3 antag, Nrf2 ARE act)
C[C@H]1[C@@H]2Cc3ccc(O)cc3[C@]1(C)CCN2CCc1ccccc1	none (no result: D3 antag, Nrf2 ARE act, DRD3 agonist)
COc1ccc(CN2CCN(C(=O)Cc3ccccc3)CC2)c(OC)c1	none
O=C(Cc1c(Cl)cccc1Cl)N1CCN(Cc2ccccc2)CC1	D3 antag -51
COC(=O)C1=C(c2ccc(F)cc2OCc2ccccc2)C[C@@H]2CC[C@H]1N2C	D3 antag -56
Cc1ccsc1C(=O)C1CCCN(Cc2cccc(-n3cccn3)c2)C1 (stereo not drawn)	D3 antag -80
S=P(N1CCOCC1)(N1CC1)N1CC1	DRD3 agonist 34
CN1C[C@@H](CO)C=C2c3cccc4[nH]cc(c34)CC21 (stereo partly drawn)	none (no result: D3 antag, Nrf2 ARE act, DRD3 agonist)
Cc1ccsc1C(=O)C1CCCN(Cc2cccc(OCCO)c2)C1 (stereo not drawn)	D3 antag inconclusive
CC(NCc1ccc(Cl)c(Cl)c1)C(O)c1ccccc1 (stereo not drawn)	D3 antag -65
CC[C@H]1CN2CCC1C[C@@H]2[C@@H](O)c1ccnc2ccc(OC)cc12 (stereo partly drawn)	D3 antag -63
CC[C@H](OC(C)=O)C(C[C@H](C)NC)(c1ccccc1)c1ccccc1	none (no result: D3 antag, Nrf2 ARE act, DRD3 agonist)
COc1cccc(C(=O)C2CCCN(Cc3ccc4nsnc4c3)C2)c1 (stereo not drawn)	none
COc1cccc(N2CCN(Cc3ccc(Cl)cc3)CC2)c1	D3 antag -94
CCCCCc1cc(O)c2c(c1)OC(C)(C)c1ccc(C)cc1-2	none (no result: D3 antag, Nrf2 ARE act)
C[C@@H]1O[C@@H](O[C@H]2CC[C@@H](O[C@H]3[C@H](O)C[C@H](c4ccc5c(c4O)C(=O)C4=C(C5=O)[C@@]5(O)C(=O)C[C@](C)(O[C@H]6CC[C@H](O[C@H]7C=CC(=O)[C@H](C)O7)[C@H](C)O6)C[C@@]5(O)C=C4)O[C@@H]3C)O[C@H]2C)C=CC1=O	none (no result: D3 antag, Nrf2 ARE act, DRD3 agonist)
O=C(/C=C/c1ccccc1)c1c(O)n(CCc2ccccc2)c(=O)[nH]c1=O	Nrf2 ARE act 8.9µM
O=C(/C=C/c1ccc2c(c1)OCO2)c1c(O)n(CCc2ccccc2)c(=O)[nH]c1=O	Nrf2 ARE act inconclusive
Cc1ccnc(SCc2nc3ccccc3s2)n1	Nrf2 ARE act 13µM
CC(C)=CCN1CC[C@]2(C)c3cc(O)ccc3C[C@H]1[C@H]2C	none (no result: Glioma ERSR ind, D3 antag, Nrf2 ARE act)
CCCC(C)c1nnc(NC(=O)CCS(=O)(=O)c2ccccc2)s1 (stereo not drawn)	Nrf2 ARE act 22µM
Cc1c(N=Nc2c(O)[nH]c(=S)[nH]c2=O)c(=O)n(-c2ccccc2)n1C	D3 antag -66
CCOc1ccc(-n2c(O)c(N=Nc3c(C)n(C)n(-c4ccccc4)c3=O)c(=O)[nH]c2=O)cc1	none
CC(C)(C)n1nnnc1C(c1cc2ccccc2o1)N1CCC2(CC1)C(=O)NCN2c1ccccc1 (stereo not drawn)	D3 antag -99
C1=C(c2ccccc2)CCNC1	D3 antag -52
c1ccc(C2(N3CCCCC3)CCCCC2)cc1	none
CN1C[C@H](CO)C=C2c3cccc4[nH]cc(c34)C[C@H]21	D3 antag -78
Fc1cccc(CN2CCN(c3ccc(Cl)cc3)CC2)c1	D3 antag -72
[S]=[Sb](=[S])[S][Sb](=[S])=[S]	none (no result: Glioma ERSR ind, D3 antag, Nrf2 ARE act)
ClC1=CCC2CN(CCN3CCCCC3)CC2C1 (stereo not drawn)	D3 antag -52
C[C@]12CCC(=O)C=C1CC[C@@H]1[C@H]3CC[C@](C)(O)[C@@]3(C)CC[C@@H]12	none (no result: D3 antag, Nrf2 ARE act, DRD3 agonist)
COc1cccc(CN2CCN(Cc3cccc(F)c3)CC2)c1	none
Cc1ccsc1C(=O)C1CCCN(Cc2ccc(-n3cccn3)cc2)C1 (stereo not drawn)	D3 antag -63
CCN(CC)C(=O)[C@@H]1C=C2c3cccc4[nH]cc(c34)C[C@H]2N(C)C1	DRD3 agonist 51 (no result: D3 antag, Nrf2 ARE act)
COc1cccc(N2CCN(Cc3cccc(Cl)c3)CC2)c1	D3 antag -74
COc1ccc(C=C2C(=O)N(C)C(=O)N(C)C2=O)cc1CSc1ccccn1	none
CCOC(=O)CCN(SN(C)C(=O)Oc1cccc2c1OC(C)(C)C2)C(C)C	none (no result: D3 antag, Nrf2 ARE act, DRD3 agonist)
COc1cc(CN2CCCC(C(=O)c3sccc3C)C2)cc(Cl)c1O (stereo not drawn)	D3 antag -51
COCCCN1CCN(c2nnc3n2-c2sc(Br)cc2C(c2ccccc2Cl)=NC3)CC1	D3 antag -57
COc1ccc(CCNCc2ccc(SC)cc2)cc1	D3 antag -53
O=C1C[C@@H]2OCC=C3CN4CC[C@]56c7ccccc7N1[C@H]5[C@H]2[C@H]3C[C@H]46	none (no result: Glioma ERSR ind, D3 antag, Nrf2 ARE act)
Cc1cc(/C=C/c2cccc3sc(C)[n+](CCCCI)c23)ccc1N(CCCl)CCCl	none (no result: D3 antag, Nrf2 ARE act, DRD3 agonist)
S=C=Nc1cccc(C2(N3CCCCC3)CCCCC2)c1	DRD3 agonist 84
COc1cc(CN2CCCC(C(=O)c3sccc3C)C2)cc(OC)c1O (stereo not drawn)	none
CC(O)(CS(=O)(=O)c1ccccc1)C(=O)Nc1ccc(C(F)(F)F)cc1 (stereo not drawn)	none
CCC(N)CCc1c[nH]c2ccccc12 (stereo not drawn)	none (no result: D3 antag, Nrf2 ARE act, DRD3 agonist)
CCC(=O)CCCCC[C@@H]1NC(=O)[C@H]2CCCCN2C(=O)[C@H]([C@@H](C)CC)NC(=O)[C@H](Cc2cn(OC)c3ccccc23)NC1=O	none (no result: D3 antag, Nrf2 ARE act, DRD3 agonist)
C[C@@H]1C(=O)O[C@@H]2C[C@]34[C@H]5C[C@@H](C(C)(C)C)[C@@]36[C@@H](OC(=O)[C@@H]6O)O[C@@]4(C(=O)O5)[C@@]12O	none (no result: D3 antag, Nrf2 ARE act, DRD3 agonist)
CN(C)C1(CNC(=O)c2ccc(NS(=O)(=O)c3ccc(Cl)c(Cl)c3)cc2)CCCCC1	none
COc1c(C)cc(C(=O)C2CCCN(Cc3cccc(O)c3)C2)cc1C (stereo not drawn)	D3 antag -60
CCC(=O)OC1(Cc2ccc(CC)cc2)CC(C)N(C)CC1C (stereo not drawn)	D3 antag -56
COc1ccc([N+](=O)[O-])cc1CSc1ccccn1	Nrf2 ARE act 11µM
Cc1c(N)nc([C@@H](CC(N)=O)NC[C@H](N)C(N)=O)nc1C(=O)N[C@H](C(=O)N[C@H](C)[C@H](O)[C@H](C)C(=O)N[C@@H](C(=O)NCCc1nc(-c2nc(C(=O)NCCC[S+](C)C)cs2)cs1)[C@H](C)O)[C@H](O[C@@H]1O[C@@H](CO)[C@@H](O)[C@H](O)[C@@H]1O[C@H]1O[C@H](CO)[C@H](O)[C@H](OC(N)=O)[C@@H]1O)c1cnc[nH]1	none (no result: D3 antag, Nrf2 ARE act, DRD3 agonist)
Oc1ccc(C2=CCNCC2)cc1O	none (no result: D3 antag, DRD3 agonist)
COc1c(C)cc(C(=O)C2CCCN(Cc3cccc(C)n3)C2)cc1C (stereo not drawn)	none
CN1CCN(Cc2cc(C(C)(C)C)c(O)c(C(C)(C)C)c2)CC1	D3 antag -82
